Screening data from PubChem.
FadD28 FP inh – inhibitors of FadD28 bisubstrate probe binding, primary screen, biochemical, fluorescence polarization, single point. Mycobacterium tuberculosis FadD28 fatty-acid-AMP ligase. inhibition, % at 12.5 µM. hit rate 0.22% among 360,000; in the data active means inhibition above about 8.5%, passing the limit was not always enough; inconclusive means no clear call, values can overlap the other calls
UGM FP inh – M. tuberculosis UGM enzyme inhibitors, primary screen, biochemical, fluorescence polarization, single point. UDP-galactopyranose mutase (Mycobacterium tuberculosis (strain ATCC 25618 / H37Rv)), …. purified UGM, fluorescence polarization probe displacement. inhibition, % at 10 µM. hit rate 0.06% among 320,000. AID 504406, 2011; in the data active means inhibition above about 10%, passing the limit was not always enough; inconclusive means no clear call, values can overlap the other calls
Target sequence (P9WIQ1 whole entry, looked up): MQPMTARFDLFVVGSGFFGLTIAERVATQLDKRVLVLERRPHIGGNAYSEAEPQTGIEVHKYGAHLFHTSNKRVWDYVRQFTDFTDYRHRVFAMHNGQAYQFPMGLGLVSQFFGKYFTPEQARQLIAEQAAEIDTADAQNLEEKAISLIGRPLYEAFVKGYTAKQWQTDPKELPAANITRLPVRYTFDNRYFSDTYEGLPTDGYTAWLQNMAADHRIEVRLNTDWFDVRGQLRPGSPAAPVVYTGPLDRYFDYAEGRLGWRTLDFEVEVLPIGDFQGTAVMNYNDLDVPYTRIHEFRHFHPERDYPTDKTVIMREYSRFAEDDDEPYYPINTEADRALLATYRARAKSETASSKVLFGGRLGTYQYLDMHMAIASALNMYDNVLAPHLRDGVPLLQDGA
Rv3671c inh – Rv3671c serine protease inhibitors, primary screen, biochemical, fluorescence polarization, M. tuberculosis H37Rv | P9WHR9 | inhibition, % at 5.96 µM | hit rate 0.048% among 320,000 | AID 2606, 2010;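 further: extracellular domain of Rv3671c used as enzyme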
Mtb FBA inh – Mtb FBA enzyme inhibitors, primary screen, biochemical, fluorescence, strain H37Rv; Fructose-bisphosphate aldolase (Mycobacterium tuberculosis (strain ATCC 25618 / H37Rv)), …; purified M. tuberculosis FBA, fluorescence read-out; inhibition, % at 1 µM; hit rate 2.3% among 360,000; in the data active means inhibition above about 27%
Mtb bLac sens – beta-lactam sensitization of Mtb H37Rv, H37Rv | M. tuberculosis H37Rv growth with meropenem, percent inhibition | inhibition, % at 25 µM | hit rate 0.27% among 330,000 | AID 434955, 2010; call rule not given here;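 further: growth measured after seven days incubation then overnight dye step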
GDH-TPI counter – GDH-TPI coupling enzyme inhibitors, primary screen, artefact control for M. tuberculosis FBA inhibitor project, biochemical, absorbance, full deck. inhibition, % at 4.8 µM. hit rate 1.2% among 360,000. GDH-TPI coupled enzyme counterscreen, NADH absorbance; in the data active means inhibition above about 30%
Rv3671c confirm – Rv3671c serine protease inhibitors, retest, confirmation, biochemical, fluorescence polarization, M. tuberculosis H37Rv | hit rate 40% among 140 | shares compounds with Rv3671c inh | AID 2761, 2010 | inhibition, % at 5.96 µM
Numbers stand for hits. In the library only some 3.7% were active in any assay of this set; here they are far more common. Unless noted, no stated cut-off is given here; in the data, active means inhibition above about 38%; inactive means the rest.

Screening O=S(=O)(O)c1ccc(O)c2cc(Nc3ccccc3)ccc12 returned FadD28 FP inh 59.0, Mtb FBA inh inactive and GDH-TPI counter inactive.
O=C(NC1CCN(C(=O)c2cccc([N+](=O)[O-])c2)CC1)c1ccccc1 was read as FadD28 FP inh inactive, UGM FP inh inactive, Rv3671c inh 144.3, Mtb FBA inh inactive, Mtb bLac sens inactive, GDH-TPI counter inactive and Rv3671c confirm inactive.
Screening Cc1nc(C)n(C(C)CNC(=O)c2ccco2)n1 (stereo not drawn) returned FadD28 FP inh inactive, UGM FP inh inactive, Mtb FBA inh inactive, Mtb bLac sens inactive and GDH-TPI counter inactive.
For Clc1ccc(-c2cn3ccccc3n2)cc1 the results were FadD28 FP inh inactive, UGM FP inh inactive, Rv3671c inh inactive, Mtb FBA inh inactive, Mtb bLac sens inactive and GDH-TPI counter inactive.
For CN1CCN(c2ccccc2/C=C2/C(=O)Nc3ccccc32)CC1 the results were UGM FP inh inactive, Rv3671c inh inactive, Mtb FBA inh inactive, Mtb bLac sens inactive and GDH-TPI counter inactive.
For CCN(CC)CCCN(Cc1cc2cc3c(cc2[nH]c1=O)OCO3)C(=S)NCc1ccco1 the results were FadD28 FP inh inactive, UGM FP inh inactive, Rv3671c inh inactive, Mtb FBA inh inactive, Mtb bLac sens inactive and GDH-TPI counter inactive.
CCCOc1ccc(F)cc1-c1cc(C(=O)NCc2cccs2)[nH]n1 was read as FadD28 FP inh inactive, Mtb FBA inh inactive and GDH-TPI counter inactive.
Screening Cc1ccc(C(C)(C)C)cc1S(=O)(=O)N1CCC(C(=O)N2CCN(c3ccc(O)cc3)CC2)CC1 returned FadD28 FP inh inactive, UGM FP inh inactive, Rv3671c inh inactive, Mtb FBA inh inactive, Mtb bLac sens inactive and GDH-TPI counter inactive.
For COc1ccc(OC)c(C(=O)COC(=O)COc2ccccc2)c1 the results were FadD28 FP inh inactive, UGM FP inh inactive, Rv3671c inh inactive, Mtb FBA inh inactive, Mtb bLac sens inactive and GDH-TPI counter inactive.
Cc1cc(C(=O)COC(=O)c2nn(C)c(=O)c3ccccc23)c(C)n1C was read as FadD28 FP inh inactive, Mtb FBA inh inactive and GDH-TPI counter inactive.
O=C(Cc1ccccc1)N/N=C/c1ccc2cccc(O)c2n1 was read as FadD28 FP inh inactive, UGM FP inh inactive, Rv3671c inh inactive, Mtb FBA inh inactive, Mtb bLac sens inactive and GDH-TPI counter inactive.
Screening Clc1ccc(-n2cnc3c(Cl)ncnc32)cc1Cl returned FadD28 FP inh inactive, Mtb FBA inh inactive and GDH-TPI counter inactive.
COCCCNC(=S)NCCNc1nc2c(C)c(C)ccc2cc1C#N was read as FadD28 FP inh inactive, Mtb FBA inh inactive and GDH-TPI counter inactive.
For CCNC(=S)N/N=C/c1ccc(C#N)cc1 the results were FadD28 FP inh inactive, UGM FP inh inactive, Rv3671c inh inactive, Mtb FBA inh inactive, Mtb bLac sens inactive and GDH-TPI counter 39.
CCOC(=O)CN1N=C(/C=C/c2ccc(OC)cc2)CCC1=O was read as FadD28 FP inh inactive, UGM FP inh inactive, Rv3671c inh inactive, Mtb FBA inh inactive, Mtb bLac sens inactive and GDH-TPI counter 38.
`CNC(=O)/C(C#N)=C/c1c(N2CC(C)OC(C)C2)nc2ccccn2c1=O` (stereo not drawn) gave FadD28 FP inh inactive, UGM FP inh inactive, Rv3671c inh inactive, Mtb FBA inh 123.9, Mtb bLac sens inactive and GDH-TPI counter inactive.
O=C(c1[nH]c(C(F)(F)F)nc1-c1ccccc1)N1CCN(c2ncccn2)CC1 was read as FadD28 FP inh inactive and Mtb FBA inh inactive.
`COc1ccccc1-c1nc(C#N)c(N2CCC(Cc3ccccc3)CC2)o1` gave FadD28 FP inh inactive, UGM FP inh inactive, Rv3671c inh inactive, Mtb FBA inh 44, Mtb bLac sens inactive and GDH-TPI counter inactive.
For COc1ccc(-c2cc3ccc(OCc4nn[nH]n4)cc3oc2=O)cc1OC the results were FadD28 FP inh inactive, UGM FP inh inactive, Rv3671c inh inactive, Mtb FBA inh inactive, Mtb bLac sens inactive and GDH-TPI counter 42.
COC(=O)c1ccc(COc2cc(C)ccc2C)o1 was read as FadD28 FP inh inactive, UGM FP inh inactive, Rv3671c inh inactive, Mtb FBA inh inactive, Mtb bLac sens inactive and GDH-TPI counter inactive.
O=C(Nc1ccccc1)c1cc(C2CCCN(C(=O)c3ccc4c(c3)CCO4)C2)on1 (stereo not drawn) was read as FadD28 FP inh inactive, Mtb FBA inh inactive and GDH-TPI counter inactive.
For CNc1ccc(Cl)cc1C(N)=O the results were FadD28 FP inh inactive, UGM FP inh inactive, Rv3671c inh inactive, Mtb FBA inh 113.2, Mtb bLac sens inactive and GDH-TPI counter inactive.
`Cc1cc(O)ccc1C1(c2ccc(O)cc2C)OC(=O)c2ccccc21` gave FadD28 FP inh inactive, UGM FP inh inactive, Rv3671c inh inactive, Mtb FBA inh inactive, Mtb bLac sens inactive and GDH-TPI counter inactive.
Screening COCCNC(=O)c1cc2cc3ccc(OC)cc3nc2o1 returned FadD28 FP inh inactive, UGM FP inh inactive, Rv3671c inh inactive, Mtb FBA inh active, Mtb bLac sens inactive and GDH-TPI counter inactive.
Screening CCOC(=O)C1=C(C)NC(=O)NC1c1cn(-c2ccccc2)nc1-c1cccs1 (stereo not drawn) returned FadD28 FP inh inactive, UGM FP inh inactive, Rv3671c inh inactive, Mtb FBA inh inactive, Mtb bLac sens inactive and GDH-TPI counter inactive.
`CCN(CC)C(=O)CSc1nc2cc(OC)c(OC)cc2c(=O)n1Cc1ccc(Cl)cc1` gave FadD28 FP inh inactive, UGM FP inh inactive, Rv3671c inh inactive, Mtb FBA inh 27.3, Mtb bLac sens inactive and GDH-TPI counter inactive.
For O=C(CN1C(=O)S/C(=C\c2ccccc2)C1=O)Nc1cc([N+](=O)[O-])ccc1O the results were FadD28 FP inh 18, UGM FP inh inactive, Rv3671c inh inactive, Mtb FBA inh inactive, Mtb bLac sens inactive and GDH-TPI counter inactive.
COc1cccc2c1C(=O)c1c(O)c3c(c(O)c1C2=O)C[C@](O)(C(C)=O)C[C@H]3O[C@@H]1C[C@@H](N)[C@@H](O)[C@@H](C)O1 was read as FadD28 FP inh 62.0, UGM FP inh 33.4, Rv3671c inh 44.5, Mtb FBA inh inactive, Mtb bLac sens inactive, GDH-TPI counter inactive and Rv3671c confirm inactive.
